PubChem BioAssay AID1159580 (chemical genetic matrix, 2015)
Where “and” joins values, the source holds several entries; their conditions need not be identical. Equal entries are not always repeated. The campaign covered roughly 5,500 compounds. About 2,000 (36%) were called active. Roughly 18% stayed inconclusive and do not appear here. Some of the results follow. Values without a mark were called inactive. Rule as the data show it: active = normalized growth mostly below about 0.91 (no sharp cut-off); inconclusive = no clear call, values can overlap the other calls; inactive = mostly above about 0.92.

Experiment: chemical genetic growth profiling, strain panel (AID 1159580);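 also: tested at 20 µM; growth read once vehicle control cultures reached saturation at 30 °C; 1 = growth at the plate median or of vehicle wells; lower values mean less growth of the strain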
Details: S. cerevisiae deletion strains, growth OD

For `CN(Cc1cc(Br)cc(Br)c1N)C1CCCCC1`, the normalized growth (locus YAL021C, strain ccr4, hits give low values) was 0.979, the normalized growth (locus YAL026C, strain drs2, hits give low values) was 1.03 and the normalized growth (locus YAL030W, strain snc1, hits give low values) was 1.06. The normalized growth (locus YBL061C, strain skt5, hits give low values) was 1.03, the normalized growth (locus YBR009C, strain hhf1, hits give low values) was 1 and the normalized growth (locus YBR021W, strain FUR4, hits give low values) was 0.948. For the same compound, the normalized growth (locus YBR023C, strain chs3, hits give low values) was 1.03, the normalized growth (locus YBR171W, strain sec66, hits give low values) was 1.06 and the normalized growth (locus YBR229C, strain ROT2, hits give low values) was 1.01. It also gave a normalized growth (locus YBR231C, strain swc5, hits give low values) of 1.02, a normalized growth (locus YBR279W, strain paf1, hits give low values) of 1.02 and a normalized growth (locus YCL011C, strain gbp2, hits give low values) of 1.02. The normalized growth (locus YCL016C, strain dcc1, hits give low values) was 1.01, the normalized growth (locus YCL029C, strain bik1, hits give low values) was 1.02 and the normalized growth (locus YCL061C, strain MRC1, hits give low values) was 1.01. It also gave a normalized growth (locus YCL069W, strain vba3, hits give low values) of 1.03, a normalized growth (locus YCR088W, strain abp1, hits give low values) of 1.05 and a normalized growth (locus YDL005C, strain med2, hits give low values) of 1.07. For the same compound, the normalized growth (locus YDL035C, strain GPR1, hits give low values) was 0.943, the normalized growth (locus YDL040C, strain nat1, hits give low values) was 1.03 and the normalized growth (locus YDL074C, strain BRE1, hits give low values) was 0.954. For the same compound, the normalized growth (locus YDL101C, strain DUN1, hits give low values) was 0.999, the normalized growth (locus YDL134C, strain PPH21, hits give low values) was 1 and the normalized growth (locus YDL185W, strain tfp1, hits give low values) was 1.02. For the same compound, the normalized growth (locus YDL192W, strain arf1, hits give low values) was 1.02, the normalized growth (locus YDR001C, strain nth1, hits give low values) was 1.03 and the normalized growth (locus YDR069C, strain doa4, hits give low values) was 0.983. The normalized growth (locus YDR101C, strain arx1, hits give low values) was 0.999, the normalized growth (locus YDR137W, strain rgp1, hits give low values) was 1.03 and the normalized growth (locus YDR159W, strain sac3, hits give low values) was 1.09. For the same compound, the normalized growth (locus YDR162C, strain NBP2, hits give low values) was 1.02, the normalized growth (locus YDR195W, strain ref2) was 1.13 and the normalized growth (locus YDR297W, strain sur2, hits give low values) was 1.03. For the same compound, the normalized growth (locus YDR318W, strain mcm21, hits give low values) was 0.982, the normalized growth (locus YDR334W, strain swr1, hits give low values) was 1.03 and the normalized growth (locus YDR335W, strain msn5, hits give low values) was 1.02. It also gave a normalized growth (locus YDR388W, hits give low values) of 1.01, a normalized growth (locus YDR392W, strain spt3, hits give low values) of 0.975 and a normalized growth (locus YDR502C, strain sam2, hits give low values) of 0.996. The normalized growth (locus YEL003W, strain gim4, hits give low values) was 1.01, the normalized growth (locus YEL037C, strain rad23, hits give low values) was 1.03 and the normalized growth (locus YEL061C, strain CIN8 (second series), hits give low values) was 0.991. The normalized growth (locus YEL061C, strain CIN8, hits give low values) was 0.975, the normalized growth (locus YER015W, strain faa2, hits give low values) was 1.03 and the normalized growth (locus YER016W, strain bim1, hits give low values) was 0.988. It also gave a normalized growth (locus YER110C, hits give low values) of 1.03, a normalized growth (locus YER111C, strain swi4, hits give low values) of 1.04 and a normalized growth (locus YER155C, strain BEM2 (second series), hits give low values) of 1.03. For the same compound, the normalized growth (locus YER155C, strain BEM2, hits give low values) was 1.01, the normalized growth (locus YER167W, strain BCK2, hits give low values) was 1.02 and the normalized growth (locus YFR010W, strain ubp6, hits give low values) was 0.994. It also gave a normalized growth (locus YGL078C, strain dbp3, hits give low values) of 1.02, a normalized growth (locus YGL086W, strain mad1, hits give low values) of 0.967 and a normalized growth (locus YGL167C, strain pmr1, hits give low values) of 1.03. It also gave a normalized growth (locus YGL173C, strain kem1, hits give low values) of 0.995, a normalized growth (locus YGL227W, strain vid30, hits give low values) of 1.04 and a normalized growth (locus YGL240W, strain doc1, hits give low values) of 0.965. It also gave a normalized growth (locus YGL248W, strain PDE1, hits give low values) of 0.984, a normalized growth (locus YGL253W, strain hxk2, hits give low values) of 1.03 and a normalized growth (locus YGR135W, strain pre9, hits give low values) of 1.02. For the same compound, the normalized growth (locus YGR252W, strain gcn5, hits give low values) was 0.84, the normalized growth (locus YHR013C, strain ard1, hits give low values) was 1.06 and the normalized growth (locus YHR027C, strain rpn1, hits give low values) was 1.01. For the same compound, the normalized growth (locus YHR030C, strain SLT2, hits give low values) was 1.02 and 0.894, the normalized growth (locus YHR079C, strain IRE1 (second series), hits give low values) was 1.02 and the normalized growth (locus YHR079C, strain IRE1, hits give low values) was 0.936. The normalized growth (locus YHR094C, strain hxt1, hits give low values) was 1.03, the normalized growth (locus YHR129C, strain ARP1, hits give low values) was 1.01 and the normalized growth (locus YHR142W, strain chs7, hits give low values) was 1.06. For the same compound, the normalized growth (locus YHR200W, strain rpn10, hits give low values) was 1.01, the normalized growth (locus YIL066C, strain RNR3, hits give low values) was 0.991 and the normalized growth (locus YIL073C, strain SPO22, hits give low values) was 1.06. It also gave a normalized growth (locus YIL125W, strain kgd1, hits give low values) of 1.01, a normalized growth (locus YIR030C, strain dcg1, hits give low values) of 1.02 and a normalized growth (locus YJL092W, strain hpr5, hits give low values) of 1.03. For the same compound, the normalized growth (locus YJL095W, strain BCK1 (second series), hits give low values) was 1.02, the normalized growth (locus YJL095W, strain BCK1, hits give low values) was 0.97 and 0.902 and the normalized growth (locus YJL115W, strain asf1, hits give low values) was 1.06. For the same compound, the normalized growth (locus YJL129C, strain trk1, hits give low values) was 1.03, the normalized growth (locus YJL134W, strain LCB3, hits give low values) was 1.02 and the normalized growth (locus YJL154C, strain vps35, hits give low values) was 1.03. It also gave a normalized growth (locus YJL164C, strain tpk1, hits give low values) of 1.02, a normalized growth (locus YJL166W, strain qcr8, hits give low values) of 1 and a normalized growth (locus YJL168C, strain set2, hits give low values) of 1.02. For the same compound, the normalized growth (locus YJL187C, strain SWE1 (second series), hits give low values) was 0.974, the normalized growth (locus YJR043C, strain POL32, hits give low values) was 0.987 and the normalized growth (locus YJR066W, strain TOR1, hits give low values) was 0.81 (active).
